Reference: PubChem BioAssay AID588742 (Southern Research Specialized Biocontainment Screening …, 2011)
In all, about 1,800 compounds went through this assay and about 410 (23%) were called active. How the calls were made is not given here. A selection follows. Measured potencies and affinities stand elsewhere.

Test: viability of Vero cells under compound – cytotoxicity control for flavivirus capping enzyme inhibitors (AID 588742)
Conditions: cytotoxicity counter-screen; series mostly up to 40 µM

Structure (SMILES) | outcome
COc1c(OC(C)=O)ccc(/C=N\NC(=O)c2ccc(Br)cc2)c1[N+](=O)[O-] | inactive
O=C(O/N=C1\CCCCC1c1ccc([N+](=O)[O-])cc1[N+](=O)[O-])c1c(F)cccc1F (stereo not given) | inactive
O=C(O)c1cc(/C=C/C(=O)c2cc(F)ccc2O)c2c(c1)COCO2 | inactive
Cc1cc(S(=O)(=O)ON2C(=O)c3ccccc3C2=O)ccc1F | inactive
Cc1cc(N2C(=O)C(O)=C(C(=O)c3ccco3)C2c2cccc(Oc3ccccc3)c2)no1 (stereo not given) | inactive
CCCCC1=CC2=CC(=O)C(C)(OC(=O)CC)C(=O)C2=CN1Cc1ccc(OC)cc1 (stereo not given) | inactive
O=C1C=CC2=C3c4cc(O)c(O)cc4CC3(O)COC2=C1O (stereo not given) | inactive
CCOC(=O)C1(C)/C(=N/Nc2cccc(Cl)c2)C(=O)C(=O)N1c1ccccc1 (stereo not given) | inactive
N=C1/C(=C\c2ccc(OC(=O)c3ccc(F)cc3)cc2)C(=O)N=C2SC(N3CCOCC3)=NN12 | inactive
O=C(O)CCCCCN1C(=O)C(O)=C(C(=O)/C=C/c2ccccc2)C1c1ccccc1[N+](=O)[O-] (stereo not given) | inactive
O=C(CCN1C(=O)/C(=C/c2ccccc2Cl)SC1=S)Nc1ccccc1C(=O)O | inactive
O=C(N/N=C/C(Cl)=C/c1ccc([N+](=O)[O-])cc1)C(=O)Nc1ccccc1C(=O)O | inactive
Oc1cc(-n2cccn2)c(O)cc1-n1cccn1 | inactive
CC(=O)Nc1ccc(NC(=O)CC2Nc3cccc4cccc(c34)NC2=O)cc1 (stereo not given) | inactive
COc1ccc(C2C=C(c3ccc(F)cc3)NC(=S)N2)cc1OC (stereo not given) | inactive
COC(=O)CCC(=O)OC1(C)C(=O)C2=CN(c3ccccc3)C(c3ccc(OC)cc3)=CC2=C(Br)C1=O (stereo not given) | inactive
O=c1[nH]c(/C=C/c2ccc(Cl)cc2Cl)c([N+](=O)[O-])c(=O)[nH]1 | inactive
CC1CCc2c(sc(N)c2C(N)=O)C1 (stereo not given) | inactive
CN(C(=S)Nc1cccnc1)c1ccc(O)cc1 | inactive
Oc1ccc(NCc2ccc(OCc3ccccc3)cc2)cc1 | inactive
CCOc1ccc(Nc2ccc(N)c(S(=O)(=O)O)c2)cc1 | inactive
CCC(C)c1ccc(NC(=O)Nc2cccnc2)cc1 (stereo not given) | inactive
O=c1cccccc1NCc1ccccc1 | inactive
NC(=S)NNc1cccc2cccnc12 | inactive
O=C1C=C(Nc2ccccc2C(=O)O)c2ccccc2C1=O | inactive

Structure (SMILES) | outcome
C#CCOc1c(/C=C\c2nc(O)c([N+](=O)[O-])c(=O)[nH]2)cc(Br)cc1OC | inactive
COC(=O)c1ccc(NC(=O)CCc2nnc3ccc(NCc4ccco4)nn23)cc1 | inactive
COc1ccc(OC)c(/C=C/c2c([N+](=O)[O-])c(=O)n(C)c(=O)n2C)c1 | inactive
CC1(OC(=O)CCc2ccccc2)C(=O)C=C2C=C(c3ccc(C#N)cc3)N(C3CCCC3)C=C2C1=O (stereo not given) | inactive
O=C1/C(=C\c2ccc(-c3ccccc3[N+](=O)[O-])o2)C(c2ccccc2)=NN1c1ccccc1 | inactive
CCn1c(CSc2nnc3ccccn23)nc2cc(C(=O)O)ccc21 | inactive
O=C(O)C1=CC[C@@H](c2ccc(Cl)cc2)N(S(=O)(=O)c2ccc(Cl)cc2)[C@H]1c1cccc(Cl)c1 | inactive
COc1ccccc1CNC(=S)Nc1ccc(S(N)(=O)=O)cc1 | inactive
Cc1ccc(Nc2ccc(N)cc2S(=O)(=O)O)cc1 | inactive
Cc1ccc(C)c(S(=O)(=O)ON2C(=O)c3ccccc3C2=O)c1 | inactive
CCOC(=O)c1c(-c2cccc(C)c2)csc1NC(=O)C1CC=CCC1C(=O)O (stereo not given) | inactive
Cc1ccc(C(=O)Nc2ccccc2C(=O)O)cc1S(=O)(=O)Nc1ccc(Br)cc1 | inactive
COC(=O)c1ccc(N2NC(=O)/C(=C/c3ccc(-c4ccc(Cl)c(C(=O)O)c4)o3)C2=O)cc1 | inactive
CC1(OC(=O)C2CCCC2)C(=O)C=C2C=C(c3ccsc3)N(CCc3ccccn3)C=C2C1=O (stereo not given) | inactive
CSc1nsc2nc(=O)c(/C=C3\C=Nc4ccccc43)c(N)n12 | inactive
CC1=NN(Cc2ccccc2)C(=O)C1C(c1ccc(Cl)cc1)C(C#N)C#N (stereo not given) | inactive
Cc1ccc(F)c(NC(=O)/C(C#N)=C(\O)c2ccc(C(C)(C)C)cc2)c1 | inactive
Cc1ccc(NC(=O)c2cccc(C(=O)Nc3ccc(C)cc3C(=O)O)c2)c(C(=O)O)c1 | inactive
Cn1c(=O)c2[nH]c(-c3ccccc3)c(O)c2n(C)c1=O | inactive
O=C(O)COc1ccc(/C=C/C(=O)c2ccc(C3CCCCC3)cc2)cc1 | inactive
O=C(O)c1ccc2c(c1)C(=O)N(c1ccc(/C=C/C(=O)c3ccccc3)cc1)C2=O | inactive
C#CCOc1c(Br)cc(/C=C2/C(=O)ON=C2C)cc1OC | inactive
CC(C(=O)Nc1ccc(O)cc1C(=O)O)N1C(=O)/C(=C\c2cccs2)SC1=S (stereo not given) | inactive
O=C1CC2CCCN2C=C1I (stereo not given) | inactive
c1cc2c(cc1CNc1ccc(N3CCOCC3)cc1)OCO2 | inactive

Structure (SMILES) | outcome
Cc1ccc(-c2cc(C(=O)O)c3cc(Br)ccc3n2)o1 | inactive
Cc1ccnc(NCc2ccccc2O)c1 | inactive
O=C1C(Cl)=C(N2CCCC2)C(=O)N1c1ccccc1F | inactive
Cc1ccc(N2C(=O)C(Cl)=C(N3CCN(C)CC3)C2=O)c(C)c1 | inactive
O=C1C(Cl)=C(N2CCCCC2)C(=O)N1c1ccccc1 | inactive
CN1CCN(C2=C(Cl)C(=O)N(c3ccc(Cl)c(Cl)c3)C2=O)CC1 | inactive
CCCCNC(=O)c1ccc2nc(-c3ccco3)c(-c3ccco3)nc2c1 | inactive
CC1=NN(c2ccc(C)c(C)c2)C(=O)C1C(c1cccc(O)c1)C1C(=O)N(c2ccc(C)c(C)c2)N=C1C (stereo not given) | inactive
CCCCC1=CC2=C(c3ccco3)C(=O)C(C)(OC(=O)c3ccc(OC)cc3)C(=O)C2=CN1C(CO)CO (stereo not given) | inactive
C=CCOc1ccc(C(c2c(O)nc(SC)[nH]c2=O)c2c(O)nc(SC)[nH]c2=O)cc1 | inactive
CC(=O)N1c2ccc(S(=O)(=O)N(C)CC(=O)Nc3ccccc3C)cc2CC1C (stereo not given) | inactive
O=C(CN1C(=O)/C(=C2/SC(=S)N(CCS(=O)(=O)O)C2=O)c2ccccc21)Nc1cccc(Br)c1 | inactive
O=C(O)c1ccccc1NS(=O)(=O)c1ccc(NNC(=S)Nc2ccc(OC(F)F)cc2)c([N+](=O)[O-])c1 | inactive
C=CCNc1nc(Nc2ccc([N+](=O)[O-])cc2)nc(OC)n1 | inactive
O=C(Nc1ccc(Cl)cc1C(=O)O)c1ccc2c(c1)C(=O)N(Cc1ccco1)C2=O | inactive
C#CCOc1ccccc1/C=C1/C(=O)ON=C1C | inactive
COc1ccc(-c2csc(NC(=O)c3ccccc3Br)c2C(=O)O)cc1 | inactive
Cc1ccc(/C=N/NC(=O)c2nnn(-c3nonc3N)c2CSc2ccccc2)s1 | inactive
CCC(=O)OC1(C)C(=O)C2=COC(c3ccc(OC)cc3)=CC2=C(Br)C1=O (stereo not given) | inactive
CCc1ccc(Nc2ccc(C(=O)O)cc2[N+](=O)[O-])cc1 | inactive
O=C(Nc1cc(S(=O)(=O)N2CCOCC2)ccc1O)c1ccc2c(c1)S(=O)(=O)c1ccccc1C2=O | inactive
O=S(=O)(Nn1c(O)c(C=C2N=c3ccccc3=N2)sc1=S)c1ccccc1 | inactive
O=C1ON=C(c2ccc([N+](=O)[O-])cc2)/C1=C/c1ccccc1O | inactive
O=C(NCc1ccccc1)c1sc(=S)n2c1[nH]c(=O)c1ccccc12 | inactive
Nc1scc2c(C(=O)O)nn(-c3ccccc3)c(=O)c12 | inactive

Structure (SMILES) | outcome
CCOC(=O)c1sc(N2C(=O)C(O)=C(C(=O)c3ccco3)C2c2ccc([N+](=O)[O-])cc2)nc1C (stereo not given) | inactive
Cc1cc(O)c(C(C)C)cc1N=Cc1ccccc1O | inactive
O=C1C(Cl)=C(N2CCN(Cc3ccccc3)CC2)C(=O)N1c1ccccc1 | inactive
CC(=O)Oc1oc(-c2ccccc2)nc1C=Nc1ccccc1 | inactive
COc1cc(C(=O)Nc2scc(-c3ccc(Br)cc3)c2C(=O)O)cc(OC)c1OC | inactive
Cc1ccc(SCc2[nH]nc3c2C(c2ccco2)C(C#N)=C(N)O3)cc1 (stereo not given) | inactive
Nc1cccc2c1C(=O)N(C(=O)/C=C/c1cccc(F)c1)C2=O | inactive
O=[N+]([O-])c1ccc(O)c(C=Nc2ccc3c(c2)OCO3)c1 | inactive
Cc1cc(O)c(C(C)C)cc1N=Cc1cc([N+](=O)[O-])ccc1O | inactive
CC[N+]1(CC)CC2CCC(C)(C1)C2(C)C (stereo not given) | inactive
CCCn1c(C)cc(-c2csc(N)n2)c1C | inactive
O=[N+]([O-])c1c(Nc2ccccc2O)cc(Cl)c2nonc12 | inactive
O=C(O)c1cc(Nc2cc(Cl)c3nonc3c2[N+](=O)[O-])ccc1O | inactive
O=C(O)c1cccc(Nc2cc(Cl)c3nonc3c2[N+](=O)[O-])c1 | inactive
O=[N+]([O-])c1ccc(O)c(Nc2c([N+](=O)[O-])ccc3nonc23)c1 | inactive
O=C(O)c1ccc(Nc2cc(Cl)c3nonc3c2[N+](=O)[O-])cc1 | inactive
Cc1ccc(/C=N/c2sc3c(c2C#N)CCC3)s1 | inactive
COc1cc(C2C(C#N)=C(N)N(c3cccnc3)C3=C2C(=O)CCC3)ccc1O (stereo not given) | inactive
CCCCCc1c2c(cc(O)c1C(=O)O)OC(=O)c1cc(C(=O)CCCC)c(OC)cc1O2 | inactive
COC(=O)Cc1ccc(NC(=S)Nc2ccc(N3CCOCC3)cc2)cc1 | inactive
COc1cc(/C=C2/C(=O)NN(c3cccc(C)c3)C2=O)ccc1OC(=O)c1ccco1 | inactive
CCC(C)NC(=O)c1ccc(N2CCC3(CC2)OCCO3)c([N+](=O)[O-])c1 (stereo not given) | inactive
CC(C)NC(=O)Cn1cc(S(=O)(=O)N2CCCC2)c(S(=O)(=O)N2CCCC2)c1 | inactive
CC(=O)Nc1ccc(C2=NNC(=NCC3CCCO3)SC2)cc1 (stereo not given) | inactive
O=C(O)CN1C(=O)/C(=C\c2cc(Br)ccc2OCc2ccc([N+](=O)[O-])cc2)SC1=S | inactive
